Measured values taken from PubChem BioAssay (NCI).
Compounds without any hit were thinned out: in the full panel of roughly 79,000, 15% have a hit. Activity calls are given as the source filed them. Rule as the data show it: active = growth inhibition above about 70%; inactive = the rest.

Test: NCI Yeast Anticancer Drug Screen. Data for the mec2-1 strain (AID 157)
Settings: S. cerevisiae mec2-1 strain, at 50.0 µM, stronger effect = higher value
Outline: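 Readout is yeast growth inhibition, normalised to vehicle-treated controls, in the mec2-1 strain exposed to compound.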

Row | Compound | growth inhibition
1 | NC(=O)/C=C/C(=O)O | 9.75% (inactive)
2 | O=C(O)c1cc(I)cc(I)c1I | -16.1% (inactive)
3 | CC(C)(C)NC(=O)C(Cl)Cl | -5.7% (inactive)
4 | O.O.O=Cc1ccccc1O.O=Cc1ccccc1O.[Co] | 92.2% (active)
5 | CC(Cc1ccc(O)cc1)NCC(O)c1ccc(O)c(O)c1 (centres undefined) | 15.3% (inactive)
6 | CC1([N+](=O)[O-])COP(=O)(NCC2CCCO2)OC1 (centres undefined) | -23.9% (inactive)
7 | O=[As](O)(O)c1cc(F)ccc1F | -4.3% (inactive)
8 | O=C(O)COc1ccc(Cl)cc1Cl (tested in a mixture with another compound) | -3.35% (inactive)
9 | NC(CSC(c1ccccc1)c1ccccc1)C(=O)O (centres undefined) | 0% (inactive)
10 | Cc1cccc(C)c1[S][Pb][S]c1c(C)cccc1C | -3.75% (inactive)
11 | O=C(CF)NCCCl | -8.8% (inactive)
12 | O=C(Nc1ccc(Cl)cc1C(=O)c1ccccc1)c1ccc(Cl)cc1 | 10.1% (inactive)
13 | CN1CN(c2ccccc2)C2(CCN(CC(C)(c3ccc(F)cc3)C3OCCCO3)CC2)C1=O (centres undefined) | -18.9% (inactive)
14 | CCOC(CNC(=O)c1ccc(S(=O)(=O)F)cc1)OCC | 27.6% (inactive)
15 | CCN(CC)CC(=O)c1ccccc1 | -8.85% (inactive)
16 | CCC[CH2][Sn]([CH2]CCC)([CH2]CCC)[CH2]CC(=O)OC | 99.4% (active)
17 | CCC(=O)C1(c2ccccc2)CCN(C)CC1 | -35.7% (inactive)
18 | Cc1nnnn1C | -11.6% (inactive)
19 | O=[As](O)(O)c1cc(N=Nc2ccc(-c3ccc(N=Nc4cc([As](=O)(O)O)c(O)cc4O)cc3)cc2)c(O)cc1O | 44% (inactive)
